Data on 42 sequences can be found in paper PMC7819943, “Rice protein-binding microarrays: a tool to detect cis-acting elements near promoter regions in rice”.

Over roughly 68,000 sequences, “fluorescence intensity (a.u.)” has its median near 9,100; the highest 2% begin near 16,000. Only a selection was taken, and the highest values are over-represented in it overall.

The target of the assay is OsWRKY34 (Oryza sativa, UniProt Q0JBA9 1-250). Kind of assay: protein-binding microarray (RPBM); PBS, 2% BSA, 51.3 ng/ul salmon testes DNA, 50 uM zinc acetate, 200 nM TF, 25 C, 1 h; high values mean tight binding. The conditions noted are these: protein: recombinant; tags: N-terminal polyhistidine and DsRed monomer fusion (pET32a); label: CyDye5-dUTP incorporated in the synthesized complementary strand; 3' TTTTT single-stranded linker to array surface; dsDNA, one strand shown. The method in brief: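 Binding signal here means per-feature fluorescence intensity in arbitrary units. The values were read on an Axon 4000B scanner after a custom Agilent array, double-stranded by primer extension with Cy5-dUTP, was incubated with 200 nM protein at 25 °C for 1 h in PBS with 2% BSA, salmon testes DNA and 50 µM zinc acetate, then washed. The proteins were transcription factors with an N-terminal polyhistidine tag and DsRed, expressed in E. coli BL21-CodonPlus and purified on Ni–NTA.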
Chain of OsWRKY34 (Q0JBA9 entry or part of it): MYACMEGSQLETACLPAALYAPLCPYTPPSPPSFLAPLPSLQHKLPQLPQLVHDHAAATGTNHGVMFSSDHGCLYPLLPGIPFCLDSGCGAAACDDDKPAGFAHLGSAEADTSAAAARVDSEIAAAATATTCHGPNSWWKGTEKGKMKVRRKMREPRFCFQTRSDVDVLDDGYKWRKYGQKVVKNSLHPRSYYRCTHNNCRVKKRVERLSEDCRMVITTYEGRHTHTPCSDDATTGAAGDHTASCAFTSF
For “TCGTTATACCTGGTTTTTTTGGTTGAGGGATGTTATTCGACGGAGTCACCTAGTGCAG”, the binding signal was 12500 fluorescence intensity (a.u.). For the sequence “TCCTGTGGTACCCCTGTCGCCGAATCTACGCATCTGCCAACGGAGTCACCTAGTGCAG”, the binding signal is 8140 fluorescence intensity (a.u.).

Consider “ATCACCTTCACGTTCCGAGATGTGGCACGAATCCCGAGGACGGAGTCACCTAGTGCAG”, for which the binding signal is 8070 fluorescence intensity (a.u.).

With “TTTCCCTGATCCTTTTCCTAACCCAGTGGCAGGCATCTTTCGGAGTCACCTAGTGCAG”, the binding signal is 9990 fluorescence intensity (a.u.). To “CGTCCGTCTCCATCTGACACCTCCCAGTGCTTGCGCCCATCGGAGTCACCTAGTGCAG” belongs 8030 fluorescence intensity (a.u.); to “TTTATCGCTTTGACTGTTCTACATCTTGCCTCGCCGTGCACGGAGTCACCTAGTGCAG”, 9040 fluorescence intensity (a.u.); to “TGGATGTCGCCGTCGGCGGGGTGGTGGGATTTGGAACTGGCGGAGTCACCTAGTGCAG”, 12500 fluorescence intensity (a.u.). Take “ATGCGTGTGGTTCTCCTGTCCGTTCTGTCATTTGGGTTTTCGGAGTCACCTAGTGCAG”: the binding signal was 20000 fluorescence intensity (a.u.).

For “GAGCTCCAAAGCTACGGTTTTTTTTTCTCTTTCTTTCTCACGGAGTCACCTAGTGCAG”, the binding signal was 9080 fluorescence intensity (a.u.).

In the case of “GGGAGTCAAAGTAGACTTATTCTTCCCCAATCCATCTCAGCGGAGTCACCTAGTGCAG”, the binding signal is 8330 fluorescence intensity (a.u.). To “AAATATGGTGGGCCCCACATGGCTGCGCCTCAAGCTTCTCCGGAGTCACCTAGTGCAG” belongs 9100 fluorescence intensity (a.u.); to “CTCCGTTTGTAAATATTTGACGCCGTTGACTTTTTAAAATCGGAGTCACCTAGTGCAG”, 22700 fluorescence intensity (a.u.); to “CCTGCCGTTTTCTTTTTCTTTTTCTTTCCTTTTCCTTTTTCGGAGTCACCTAGTGCAG”, 17000 fluorescence intensity (a.u.). On to “GCCTTTTTCTTGCGTGTAGGTTGTTCTGTTGAGAGAAAGACGGAGTCACCTAGTGCAG”, for which the binding signal was 17700 fluorescence intensity (a.u.).

Consider “GTTCTTCTTCTTCTTCTTCTTTTTTTCGTCCAAGGCCACTCGGAGTCACCTAGTGCAG”, for which the binding signal was 8280 fluorescence intensity (a.u.). To “GGTGACGGCGGCTGTCTTCTTCGTAGGGTGCGGGGTGGCTCGGAGTCACCTAGTGCAG” belongs 8880 fluorescence intensity (a.u.); to “TCTTCTTTTGTTGTCTTCTGCTATCCAATCTCTTGTCAAACGGAGTCACCTAGTGCAG”, 10500 fluorescence intensity (a.u.). To “ATATTTTAATGAATGACACTGTTGACTTTTTGACAAACGTCGGAGTCACCTAGTGCAG” belongs 13300 fluorescence intensity (a.u.); to “CTCGCCGCCGGCCTCCTCCACCACCACCGACGACTCCGACCGGAGTCACCTAGTGCAG”, 8430 fluorescence intensity (a.u.). In the case of “TCTCTCTCTCGTCGTCTCGCGTCTCTTCTCTCAACCGCGACGGAGTCACCTAGTGCAG”, the binding signal was 13800 fluorescence intensity (a.u.). In the case of “TCCGTTTTTGTGGTTTTCGATGGATTCCGTCGTCGCCGACCGGAGTCACCTAGTGCAG”, the binding signal was 9660 fluorescence intensity (a.u.). To “CCTTTGTTCTTGCCGTCTCTTTTTTTTTTTTACAGAAGAACGGAGTCACCTAGTGCAG” belongs 14600 fluorescence intensity (a.u.); to “ACCCCACCTGTCAGACAACCCCACCGCCGCTTCGCTTCACCGGAGTCACCTAGTGCAG”, 17300 fluorescence intensity (a.u.); to “TTTGACACCGTTGACTTTTTAGTACGTATTTGATCATTCGCGGAGTCACCTAGTGCAG”, 33800 fluorescence intensity (a.u.). To “AAGCGATCGGGGCGGCGGAGGAGGTGGGTGGGAGGGAGGGCGGAGTCACCTAGTGCAG” belongs 30200 fluorescence intensity (a.u.); to “AATCGATTCTCCACTACTCTCTCGTCATTGTTCCCATGTTCGGAGTCACCTAGTGCAG”, 20100 fluorescence intensity (a.u.); to “TGGGATGTATTTGAGTTGTGATGCATTTCTTTTAGGATTTCGGAGTCACCTAGTGCAG”, 8310 fluorescence intensity (a.u.). With “TCATCTCATCTCTCTCGTTTTTATATGCACGTTTTTCAAACGGAGTCACCTAGTGCAG”, the binding signal was 9530 fluorescence intensity (a.u.). For “CCGCTGCCGCTTCCGCTTCCGCTTCTTCCGTTCTGGAGACCGGAGTCACCTAGTGCAG”, the binding signal is 10400 fluorescence intensity (a.u.). To “AGTCAAATTTGTTTTTTTTCGTTGCAACTTGTATAATTTACGGAGTCACCTAGTGCAG” belongs 9430 fluorescence intensity (a.u.); to “CGTTGACTTTTTAAAATATATTTGACCGTTCGTCTTATTCCGGAGTCACCTAGTGCAG”, 24100 fluorescence intensity (a.u.); to “CCCAAAGTATTGATCGTTTTTGTTTATCATTTTGCTGGATCGGAGTCACCTAGTGCAG”, 10300 fluorescence intensity (a.u.).

“AGCATATCAGCCACTCTTTCTTCTTTGTCTTTATCAACTCCGGAGTCACCTAGTGCAG”: the binding signal is 8250 fluorescence intensity (a.u.).

With “TTATTTTCTCCACTCACTACTTGTTCGTTTAGCAATTTGTCGGAGTCACCTAGTGCAG”, the binding signal is 8750 fluorescence intensity (a.u.). To “CTCGTCGTCGCCTCCGCTCCTTGCGCCATCTCGCGGCGCCCGGAGTCACCTAGTGCAG” belongs 9480 fluorescence intensity (a.u.); to “GAAGCTGGGTTATACTTTCACCATTTTTTTACTCGATCGACGGAGTCACCTAGTGCAG”, 8460 fluorescence intensity (a.u.).

For “ACTTTTTAAATATGTTTGACCGTTCGTCTTATTCAAAAACCGGAGTCACCTAGTGCAG”, the binding signal is 9990 fluorescence intensity (a.u.). For “GTACATACCCGTATTATTTATCTGTCGCTATGTAGGATTTCGGAGTCACCTAGTGCAG”, the binding signal is 10500 fluorescence intensity (a.u.). Regarding “GGGGTTATGGTGGATTTGGTGCTTTGGGGCATTATGTTTACGGAGTCACCTAGTGCAG”, the binding signal is 13800 fluorescence intensity (a.u.).

As to “AGAATCTGACGTTTTATTTCTGAAACTTTCTTTGCATGCACGGAGTCACCTAGTGCAG”, the binding signal is 8030 fluorescence intensity (a.u.). To “TTATGGGTATGTCACCAGGGGTTTAATCTTTCATTTTCAACGGAGTCACCTAGTGCAG” belongs 12300 fluorescence intensity (a.u.); to “CCCCTATTTAGCCGCGCCATTTTCCCCTCGCTAGCTGTGTCGGAGTCACCTAGTGCAG”, 8400 fluorescence intensity (a.u.).
